Out of some 1,300 compounds screened, about 980 (75%) were called active. Another 4% or so got no clear call; they are omitted. This is one part of the list.
These compounds were tested against Sulfhydryl oxidase 1 (Homo sapiens) (UniProt O00391) (assay: inhibition of human sulfhydryl oxidase QSOX1 – biochemical, HyperBlu H2O2 luminescence, HTS, primary screen (AID 1347420; note: values above 100% were filed as inconclusive)). Conditions: recombinant QSOX1, HyperBlu H2O2 luminescence; at 12.5 µM; active compounds read high; active = any value above zero.
Chain of Sulfhydryl oxidase 1 (Homo sapiens) (O00391 whole entry, looked up): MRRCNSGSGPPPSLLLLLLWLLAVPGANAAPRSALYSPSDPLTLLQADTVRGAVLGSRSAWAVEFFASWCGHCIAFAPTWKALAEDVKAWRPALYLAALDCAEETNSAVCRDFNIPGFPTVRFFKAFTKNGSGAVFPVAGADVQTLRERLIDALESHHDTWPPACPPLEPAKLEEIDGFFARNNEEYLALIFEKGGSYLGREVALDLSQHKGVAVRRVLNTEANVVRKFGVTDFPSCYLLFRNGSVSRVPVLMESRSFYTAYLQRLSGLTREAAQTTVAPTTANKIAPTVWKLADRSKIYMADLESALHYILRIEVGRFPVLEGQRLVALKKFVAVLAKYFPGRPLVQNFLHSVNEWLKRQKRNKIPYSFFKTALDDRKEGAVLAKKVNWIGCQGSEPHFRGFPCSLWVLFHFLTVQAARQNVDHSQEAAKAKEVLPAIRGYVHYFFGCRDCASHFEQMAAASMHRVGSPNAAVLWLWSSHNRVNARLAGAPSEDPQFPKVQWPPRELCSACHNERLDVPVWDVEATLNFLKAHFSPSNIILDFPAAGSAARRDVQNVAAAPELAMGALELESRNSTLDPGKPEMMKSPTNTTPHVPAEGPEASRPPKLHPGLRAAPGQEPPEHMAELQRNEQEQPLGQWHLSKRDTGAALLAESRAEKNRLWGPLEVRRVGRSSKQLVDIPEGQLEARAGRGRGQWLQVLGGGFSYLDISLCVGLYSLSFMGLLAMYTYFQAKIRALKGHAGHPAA

inhibition, active:
C[C@](N)(Cc1ccc(O)c(O)c1)C(=O)O 36.6%
Nc1nc(OCc2ccccc2)c2[nH]cnc2n1 5.5%
CCCC(=O)NCCc1c2n(c3ccc(OC)cc13)CCCc1ccccc1-2 50.8%
CCCN(CCc1ccccc1)C1CCc2c(O)cccc2C1 (configuration not stated) 14%
NC(N)=N[C@@H](CCC(=O)O)C(=O)O 10.9%
O=C(O)c1ccccc1Nc1cccc(OCc2ccc3ccccc3n2)c1 70.1%
CCC(=O)c1ccc2c(c1)N(CCCN(C)C)c1ccccc1S2 96.5%
O=c1cc(-c2ccccc2F)[nH]c2cc3c(cc12)OCO3 6.4%
COc1ccccc1N1CCN(CCCCN2C(=O)c3ccccc3C2=O)CC1 2%
NC1CCN(O)C1=O (configuration not stated) 30%
c1ccc2c(c1)CC(N1CCN(c3cccc4c3OCCO4)CC1)C2 10.4%
O=c1cc(-c2ccccc2)[nH]c2nc(Cl)ccc12 2.9%
CNCCCC1c2ccccc2C=Cc2ccccc21 3.6%
Nc1ncnc2n[nH]c(Nc3ccc(F)cc3)c12 81.8%
NC(N)=NCc1cccc(I)c1 0.4%
C[C@](Cc1ccc(O)c(O)c1)(NN)C(=O)O 44.1%
O=c1c(-c2ccc(O)cc2)coc2cc(O)ccc12 32.4%
CC(C)C[C@H](NC(=O)[C@@H](O)[C@H](N)Cc1ccccc1)C(=O)O 0.9%
COc1cc2ncnc(Nc3cccc(Cl)c3)c2cc1OC 0.4%
CCCn1c(=O)c(C)cn2nc(N)nc12 12.2%
CC1COc2c(N3CCN(C)CC3)c(F)cc3c(=O)c(C(=O)O)cn1c23 (configuration not stated) 5.3%
COc1cc(OC)c(/C=C2/C(=O)Nc3ccccc32)c(OC)c1 44.2%
OC(CN1CCN(c2cccc(Cl)c2)CC1)C(c1ccccc1)c1ccccc1 (configuration not stated) 17.3%
CCOC(=O)N1CCC(=C2c3ccc(Cl)cc3CCc3cccnc32)CC1 13.2%
CSC(=N)N 14.1%
COc1ccc(Cl)cc1C(=O)NCCc1ccc(S(=O)(=O)NC(=O)NC2CCCCC2)cc1 7.7%
COc1cc2nc(N(C)CCCNC(=O)C3CCCO3)nc(N)c2cc1OC (configuration not stated) 0.2%
COc1ccccc1N1CCN(CCCNc2c(C)c(=O)n(C)c(=O)n2C)CC1 16.8%
C=CC[C@H](N)C(=O)O 5.3%
CNC(=O)Oc1ccc2c(c1)[C@]1(C)CCN(C)[C@@H]1N2C 17.7%
S=C([S-])OC1CC2C[C+]1C1CCCC21 (configuration not stated) 1.4%
NS(=O)(=O)C1=[C+]C=[C+]c2c1c([N+](=O)[O-])cc1nc([O-])c([O-])nc21 79%
CC(=O)C(C)=O 5.7%
CN1CC(O)C(O)C(O)C1CO (configuration not stated) 11.1%
CN1CCc2ccccc2Cc2[nH]c3ccccc3c2CC1 51.2%
CC(C)C(=O)c1c(C(C)C)nn2ccccc12 12.7%
CC(C)(C)NCC(O)COc1nsnc1N1CCOCC1 (configuration not stated) 3.8%
COC(=O)C1=CO[C@@H](O)[C@@H]2C(CO)=CC[C@H]12 16.3%
COc1ccc(/C=C/C(=O)Nc2ccccc2C(=O)O)cc1OC 4.9%
CC(=O)N1CCN(c2ccc(OC[C@H]3CO[C@](Cn4ccnc4)(c4ccc(Cl)cc4Cl)O3)cc2)CC1 56.3%
O=C(O)c1cccnc1Nc1cccc(C(F)(F)F)c1 3.2%
C#CCN1C(C)=C(C(=O)OC)C(c2cccc([N+](=O)[O-])c2)C(C(=O)OCC)=C1C (configuration not stated) 7.8%
CC1(C)CCC(NC(=O)[C@@H](N)CCC(=O)O)CC1 8.5%
Brc1ccc([C@H]2CN3CCSC3=N2)cc1 18.2%
NC(=NCc1ccccc1)NC(=O)c1nc(Cl)c(N)nc1N 3.9%
COc1cc([C@@H]2c3cc4c(cc3[C@H](O)C3COC(=O)[C@@H]32)OCO4)cc(OC)c1OC (some centres not stated) 10.7%
COc1ccc(NC(=O)c2ccc(-c3ccc(-c4noc(C)n4)cc3C)cc2)cc1N1CCN(C)CC1 3.7%
O=c1[nH]c(=O)c2nc3ccccc3nc2[nH]1 3.9%
O=C(O)c1cc(=O)cc(C(=O)O)[nH]1 10.2%
C[C@]12C[C@H](O)[C@H]3[C@@H](CCC4=CC(=O)CC[C@@]43C)[C@@H]1CC[C@@H]2C(=O)CO 9.4%
CC(C)(Sc1ccc(CCN(CCCCC2CCCCC2)C(=O)NC2CCCCC2)cc1)C(=O)O 3%
O=c1cc(O)cc(/C=C/c2ccc(O)c(O)c2)o1 84.2%
C1CCc2nnnn2CC1 15.2%
NC(N)=NC(=O)c1nc(Cl)c(N2CCCCCC2)nc1N 24.3%
NS(=O)(=O)C#Cc1ccccc1 7%
CNCCc1cnc(CCC(c2ccccc2)c2ccccc2)[nH]1 14.6%
CC(=O)/C=C1\C(=O)N(C)c2ccccc21 4.3%

inhibition, inactive:
O=C(O)[C@H]1NCCC[C@H]1C(=O)O -4.7%
Fc1ccc(CN(C2=NCCN2)c2c(Cl)cccc2Cl)cc1 -1.5%
C=C[C@H]1CN2CC[C@@H]1C[C@H]2[C@@H](O)c1ccnc2ccc(OC)cc12 -2.4%
COc1cc(SC)ccc1C(=O)N1CCC(Cc2ccccc2)CC1 -5.8%
Cc1oncc1C(=O)Nc1ccc(C(F)(F)F)cc1 -3.1%
COc1ccc2cc([C@H](C)C(=O)O)ccc2c1 -13.9%
FC(F)(F)c1ccccc1-n1ccnc1 -11.4%
CC#CCOC(=O)c1c(C)nc2sc3c(c2c1N)CCC(O)C3 (configuration not stated) -4.2%
CC(COc1ccccc1)N(CCCl)Cc1ccccc1 (configuration not stated) -3.7%
Cn1c(=O)c2c(ncn2C)n(C)c1=O -2%
